Compound activity: PubChem, National Center for Advancing Translational Sciences (NCATS)
GLP1R ag – activates the human GLP-1 receptor; P43220; HEK293 GLP-1R CRE-luciferase, luminescence, 4-6 h; cells express a hypersensitive GLP-1R form; Potency, µM (titrated, usually from 45.6 µM), for inactives: top-dose activation, actives largely listed as activators; 380,000 compounds, 0.007% hits; note: potency is the fitted concentration of half-maximal effect; % of control where 0% means no effect
GLP-1R inv ag – acts as inverse agonist at human GLP-1 receptor | P43220 | HEK293 GLP-1R CRE-luciferase, luminescence, 24 h; GLP-1R form is constitutively active | Potency, µM (titrated, usually from 38.3 µM), without a hit: at the top dose activity change, negative = inhibition, usual class: inhibitors | 410,000 compounds, 1.6% hits | AID 624417; note: potency is the fitted concentration of half-maximal effect; % is set by controls: 0 for no effect and ±100 for the full control effect; nearly all actives have a fitted effect of over 55% in size
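Readout was luciferase luminescence, measured 12 min after detection reagent at room temperature. Beforehand, GLP-1R reporter HEK293 cells had sat 12 h, then received compounds for 24 hr at 37 deg C.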
DRD3 agonist – activates the human D3 dopamine receptor; P35462; D3R DiscoveRx beta-arrestin cells, luminescence, 90 min; max activation, %; 410,000 compounds, 0.58% hits; in the data active = max activation above about 30%; note: 0% is about no effect
Target sequence (P35462 whole entry, looked up): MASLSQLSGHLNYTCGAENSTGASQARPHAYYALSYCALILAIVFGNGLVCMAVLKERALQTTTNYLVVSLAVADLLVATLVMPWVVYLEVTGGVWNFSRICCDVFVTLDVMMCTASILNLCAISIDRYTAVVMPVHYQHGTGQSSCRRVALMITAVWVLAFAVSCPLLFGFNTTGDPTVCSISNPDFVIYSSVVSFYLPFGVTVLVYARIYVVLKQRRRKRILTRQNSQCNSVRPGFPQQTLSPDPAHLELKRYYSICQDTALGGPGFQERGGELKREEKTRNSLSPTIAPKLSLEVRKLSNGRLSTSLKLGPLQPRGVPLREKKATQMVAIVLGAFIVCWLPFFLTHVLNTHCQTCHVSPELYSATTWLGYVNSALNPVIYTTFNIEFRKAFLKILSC
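Cells at 1500/well, incubated overnight, then treated with pinned compounds (dopamine as control) for 90 min at 37 degrees C. DiscoveRx reagent added for 30 - 60 minutes at room temperature; luminescence read.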
D3 antag – blocks the human D3 dopamine receptor | P35462 | D3R cells, DiscoveRx beta-arrestin luminescence, antagonist mode; active compounds read low | 360,000 compounds, 2.5% hits | max response, negative = inhibition, %; in the data active = max response below about -50%; inconclusive = no clear call, values can overlap the other calls; note: % is set by controls: 0 for no effect and ±100 for the full control effect
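Cells plated overnight at 1500 cells/well, then exposed to library compounds with dopamine controls for 90 minutes at 37 degrees C. DiscoveRx reagent added for 30–60 minutes at room temperature; luminescence read, quantitative HTS format.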
An asterisk follows results filed as active; u = inconclusive; x = no result shown. This is a sample that favours compounds with a hit; in the whole collection about 4.3% have one here. Unless noted, calls come from the whole dose curve; as a rule, active = well fitted curve in the direction sought with a large enough effect; inconclusive = small, poorly fitted or top-dose-only effect, or another doubt; inactive = no such curve, though single readings can be large; an effect the other way counts as inactive or inconclusive.

SMILES	GLP1R ag	GLP-1R inv ag	DRD3 agonist	D3 antag
CN(C)CCNC(=O)c1cc2c(s1)-c1ccccc1OC2	0.3%	u	-13.0	-81.4*
Cc1ccccc1-n1nnnc1SCC(=O)Nc1ccc(S(=O)(=O)N2CCCC2)cc1	3.5%	11.2µM*	-3.2	8.7
O=C(NCCc1ccc(C(F)(F)F)cc1)C1COc2ccccc2O1 (configuration not stated)	8.2%	u	5.5	24.0
CC(C)(C)OC(=O)NCc1ccc(NC(=O)c2nc[nH]c2C(=O)NCCNC(=O)c2[nH]cnc2C(=O)Nc2ccc(CNC(=O)OC(C)(C)C)cc2)cc1	-4.3%	u	42.1*	75.8
O=C(Nc1ccc(S(=O)(=O)N2CCC(c3nc4ccccc4s3)CC2)cc1)c1ccccc1	x	18.4%	-7.3	x
CCC(CO)Oc1cc(NC(=O)c2ccc([N+](=O)[O-])cc2)c2ncn(C(C)C)c2c1 (configuration not stated)	-3.8%	3.2%	2.5	-60.5*
Cc1ccccc1Nc1scc(-c2ccc(Cl)cc2)[n+]1-c1ccccc1C	-1.2%	10µM*	-6.7	-13.3
Cc1ccc(C(=O)NC2CC3CCCC(C2)N3Cc2ccccc2)cc1 (configuration not stated)	5.0%	-3.3%	-29.6	-79.7*
Cc1ccc(NC(=O)Cn2nnnc2-c2ccccc2N)cc1	x	-23.2%	-1.1	x
Fc1ccc(C2c3[nH]c4ccccc4c3CCN2Cc2cccn2-c2ncccn2)cc1 (configuration not stated)	3.3%	11.2µM*	1.2	4.6
COc1ccc(OCC(=O)NNC(=S)NC(=O)C2CC2)cc1	-3.6%	-7.3%	31.2*	6.6
CC1(C)C([N+](=O)[O-])C(c2ccc(F)cc2)NC(c2ccc(F)cc2)C1[N+](=O)[O-] (configuration not stated)	-1.5%	10µM*	-20.4	0.0
Cc1cccc(C2=NN(c3ccccc3)[C@@H](C(=O)N3CCOC3=O)[C@@H]2c2ccc(Cl)cc2)c1	-1.1%	u	2.0	u
Cc1ccc(-c2cc(C(F)F)n3ncc(C(=O)N4CCc5ccccc54)c3n2)cc1	-4.0%	u	-6.7	-16.1
CCN(CC)CCC#CC(O)(c1ccccc1)c1ccccc1	-2.0%	u	-5.1	-4.1
COc1ccc(C(c2nnnn2-c2ccc3c(c2)OCCO3)N2CCN(C/C=C/c3ccccc3)CC2)cc1 (configuration not stated)	0.2%	u	-17.8	-75.7*
COc1ccc(OCC(=O)NNC(=O)c2ccccn2)cc1	-8.4%	-9.7%	-9.5	-81.7*
Cc1ccc(OCC(O)CN2CCOCC2)cc1C (configuration not stated)	-1.2%	3.0%	-0.2	10.7
COc1cc(C2NC(=O)NC(C)=C2C(=O)OCC2CCCO2)ccc1O (configuration not stated)	4.4%	39.2%	31.4*	13.2
CN1CCN(CCCNC(=O)c2ccc3c(Cl)c4c(nc3c2)CCCC4)CC1	12.2%	-32.4%	-4.7	-16.3
c1cc2[nH]snc2c2nc(C3CC3)nc12	-15.9%	u	33.9*	24.3
CCCn1c(CNC(=O)c2cccs2)nc2ccccc21	-3.2%	-0.4%	-11.8	-13.0
COC(=O)c1cc(C)nc2c1c(=O)nc(SCc1cccc(C(F)(F)F)c1)n2C1CC1	x	1.2%	-9.0	x
O=C(Nc1cccc2cccnc12)c1ccc(-c2cccc(Cl)c2)o1	2.1%	4.2%	1.4	x
COc1ccc(N(CCC(=O)Nc2ccccc2F)S(=O)(=O)c2ccc(C)cc2C)cc1	4.6%	10µM*	-1.0	3.2
SMILES	GLP1R ag	GLP-1R inv ag	DRD3 agonist	D3 antag
COc1ccc(Cl)c(-c2cc(C(=O)Nc3ccc(F)cc3)[nH]n2)c1	-6.4%	u	-20.2	-52.0*
COc1ccc(-c2oc3ccccc3c(=O)c2OC(=O)c2ccc(C)cc2)cc1	2.5%	4.6%	0.1	-9.7
COc1ccc(NC(=O)CN(C)CC(=O)Nc2ccc3c(c2)CCC3)cc1	-0.7%	u	-0.5	2.6
CCOc1ccc(Nc2nc(NCC3CCCO3)c3ccccc3n2)cc1 (configuration not stated)	2.5%	3.55µM*	2.0	-4.8
Cn1c(=O)n(Cc2ccc(F)cc2)c(=O)c2c1nc1n2CCCN1C1CCCCC1	6.3%	u	0.5	-99.4*
CC(C)C[C@H](NC(=O)c1nc[nH]c1C(=O)N1CCNCC1)C(=O)OC(C)(C)C	-16.0%	1.1%	-17.4	-53.9*
COc1cc2c(cc1O)C(Cc1ccc(O)cc1)NCC2 (configuration not stated)	0.7%	13.6%	-69.5	-106.9*
